Screening data from PubChem BioAssay.
SRC3 TRFRET art – flags TR-FRET format artefacts in PPARgamma SRC-3 recruitment agonist screen. TR-FRET artefact counter-screen, PPARgamma/SRC-3 format; active compounds read high. TR-FRET ratio at 8 µM. 99,000 tested, 0.39% active
PPARg SRC1 recr – PPARgamma-driven SRC-1 recruitment agonism. PPARgamma-SRC-1 coactivator recruitment biochemical assay. activation, % at 8 µM. 200,000 tested, 0.41% active; in the data active = activation above about 19%;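 note: 0% = DMSO and 100% = reference agonist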
Target sequence (P37231 whole entry, looked up): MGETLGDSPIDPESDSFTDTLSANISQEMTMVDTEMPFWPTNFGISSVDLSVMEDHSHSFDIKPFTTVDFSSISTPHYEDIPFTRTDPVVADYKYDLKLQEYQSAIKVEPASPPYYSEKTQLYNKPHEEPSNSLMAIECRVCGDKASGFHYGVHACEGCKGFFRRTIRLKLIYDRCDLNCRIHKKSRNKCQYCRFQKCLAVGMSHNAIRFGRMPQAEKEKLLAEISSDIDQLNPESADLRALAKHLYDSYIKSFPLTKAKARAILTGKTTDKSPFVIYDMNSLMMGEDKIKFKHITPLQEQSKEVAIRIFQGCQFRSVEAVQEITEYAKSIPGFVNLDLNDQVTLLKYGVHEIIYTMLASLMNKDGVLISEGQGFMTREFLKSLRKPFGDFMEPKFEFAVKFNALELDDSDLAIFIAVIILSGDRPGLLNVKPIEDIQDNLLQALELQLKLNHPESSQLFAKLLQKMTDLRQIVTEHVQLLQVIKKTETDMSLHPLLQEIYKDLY
PPARg SRC3 recr – PPARgamma-driven SRC-3 recruitment agonism; biochemical PPARgamma/SRC-3 coactivator recruitment assay; activation, % at 8 µM; 200,000 tested, 0.26% active; in the data active = activation above about 23%;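 note: 0% = DMSO and 100% = reference agonist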
TR-FRET SRC-2 ct – flags TR-FRET format artefacts in PPARgamma SRC-2 recruitment agonist screen; TR-FRET artefact counter-screen; active compounds read high; TR-FRET ratio at 8 µM; 200,000 tested, 0.4% active
PPARg SRC2 recr – PPARgamma-driven SRC-2 recruitment agonism; 200,000 tested, 0.34% active; P37231; AID 1032; activation, % at 8 µM; PPARgamma LBD-SRC-2 recruitment, biochemical; in the data active = activation above about 22%;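 note: 0% = vehicle and 100% = reference agonist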
SRC1 TRFRET art – flags TR-FRET format artefacts in PPARgamma SRC-1 recruitment agonist screen | 99,000 tested, 0.34% active | TR-FRET detection artefact counter-screen, emission ratio; active compounds read high | TR-FRET ratio at 8 µM; in the data active = TR-FRET ratio above about 2300
PPARg SRC2 conf – human PPARgamma SRC-2 recruitment agonism, confirmation. biochemical SRC-2 recruitment by PPARgamma. activation, % at 8 µM. 790 tested, 52% active. shares compounds with PPARg SRC3 recr. AID 1297; in the data active = activation above about 22%;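 note: 0% = vehicle alone and 100% = reference agonist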
PPARg SRC1 ag – confirmation of agonists of SRC-1 recruitment by human PPARgamma. PPARgamma–SRC-1 coactivator recruitment biochemical assay. 790 tested, 43% active. AID 1300. activation, % at 8 µM. shares compounds with PPARg SRC3 recr; in the data active = activation above about 20%;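 note: 0% = vehicle wells and 100% = reference agonist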
PPARg SRC3 conf – confirmation of agonists of SRC-3 recruitment by human PPARgamma | shares compounds with PPARg SRC3 recr | biochemical PPARgamma-SRC-3 coactivator recruitment, agonist mode | activation, % at 8 µM | 790 tested, 29% active | AID 1301; in the data active = activation above about 24%;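 note: 0% = vehicle wells and 100% = reference agonist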
The depositor's hits bear a star; x = no result shown. Most compounds without a hit are left out; they make up all but 0.9% or so of the library. Cut-off read from the data, not from the text of the source, unless noted: active = TR-FRET ratio above about 2000; inactive = the rest.

SMILES | SRC3 TRFRET art | PPARg SRC1 recr | PPARg SRC3 recr | TR-FRET SRC-2 ct | PPARg SRC2 recr | SRC1 TRFRET art | PPARg SRC2 conf | PPARg SRC1 ag | PPARg SRC3 conf
O=C(O)c1cccnc1SCC(=O)N1CCCCCC1 | x | 20* | 8 | 1613 | 5 | x | 4 | 6 | 1
COc1ccc(NC(=O)c2oc3cc(C)c(C)cc3c2C)c(OC)c1 | x | -6 | 3 | 1355 | -9 | x | x | x | x
Cc1ccc(C2=NC3(CCCCC3)NC2=S)cc1 | 1567 | -2 | 0 | 1697 | -2 | 1722 | x | x | x
Cc1cc(C)c2[nH]c(=O)c(CN(Cc3ccc4c(c3)OCO4)Cc3nnnn3C3CCCC3)cc2c1 | x | -7 | -15 | 1570 | -9 | x | x | x | x
Cn1c(=O)cc(SCC(=O)N2CCN(c3ccccc3)CC2)c2ccccc21 | x | 34* | 40* | 2466* | 47* | x | 40* | 28* | 29*
CN(C)N=C1c2cc(S(=O)(=O)N3CCOCC3)ccc2-c2ccc(S(=O)(=O)N3CCOCC3)cc21 | 1466 | -1 | 0 | 1605 | 0 | 1845 | x | x | x
COc1ccc2[nH]c3c(=S)nc[nH]c3c2c1 | 2527* | 26* | 23* | 2492* | 34* | 2593* | 16 | 8 | 12
O=C(c1ccc2c(c1)OCO2)N1CCN(c2ccccc2)CC1 | x | 4 | 26* | 1552 | 13 | x | 1 | 3 | 3
CCn1c(=O)cc(SCC(=O)N2CCN(C(=O)c3ccco3)CC2)c2ccccc21 | x | 54* | 63* | 2772* | 55* | x | 34* | 21* | 24
Cc1cc(=O)[nH]c(N/N=C/c2sccc2C)n1 | 1636 | 7 | 3 | 1625 | 9 | 1872 | x | x | x
CCn1c(=O)cc(SCC(=O)N2CCCCC2)c2ccccc21 | x | 44* | 52* | 2691* | 48* | x | 37* | 23* | 26*
CN(C(=S)NCCN1CCOCC1)C(c1ccccc1)c1ccccc1 | 1522 | 6 | -5 | 1416 | -8 | 1913 | x | x | x
Cc1cs/c(=N/C(=S)Nc2ccccc2)n1C | 1745 | 4 | 5 | 1497 | 6 | 1756 | x | x | x
CCc1cc2ccc(C)cc2nc1SCC(=O)Nc1cc(C)on1 | 1470 | -2 | 1 | 1591 | -2 | 1621 | x | x | x
CCN(CC)c1ccc(NC(=O)c2cnn(CC)c2)cc1 | x | 12 | 27* | 1842 | 22* | x | -2 | -4 | 0
N#Cc1c(-c2ccccc2)cc(-c2ccccc2)nc1SCc1nnc(-c2ccccc2)o1 | x | 86* | -4 | 1373 | 4 | x | x | x | x
CCN(C(=O)CN1CCOCC1)c1c(N)n(Cc2ccccc2)c(=O)[nH]c1=O | 1542 | -4 | 3 | 1638 | 1 | 1793 | x | x | x
COCCNC(=S)N(Cc1cc2cc(C)ccc2n2nnnc12)C1CCCC1 | 1536 | -9 | 1 | 1421 | 1 | 1583 | x | x | x
Cc1ccc(C(=O)NCC(=O)OC(C)C(=O)Nc2ccc(N(C)C)cc2)s1 (stereo unspecified) | 1665 | 6 | 7 | 1636 | -4 | 1829 | x | x | x
O=c1c(O)c(-c2ccc(O)cc2O)oc2cc(O)cc(O)c12 | 1822 | 23* | 9 | 1591 | 7 | 1969 | -5 | -5 | 0
Cn1c(=O)cc(SCC(=O)NCc2cccnc2)c2ccccc21 | x | 28* | 38* | 1858 | 22* | x | 24* | 18 | 17
CCN1CCCC1CNC(=O)CSc1cc(=O)n(CC)c2ccccc12 (stereo unspecified) | x | 23* | 42* | 2187* | 26* | x | 27* | 15 | 18
O=C1NC(Cc2c[nH]c3ccccc23)C(=O)N1Cc1ccc(CN2C(=O)NC(Cc3c[nH]c4ccccc34)C2=O)cc1 (stereo unspecified) | 1358 | -3 | -5 | 1494 | -3 | 1697 | x | x | x
